Bioassay records: PubChem, National Center for Advancing Translational Sciences (NCATS)
Only a selection was taken, and hits are over-represented in it overall.
PI4K2A inh: PI4K2A (human) kinase inhibition | Q9BTU6 | purified PI4K2A, ADP-Glo luminescence, 1 h; stronger effect = lower value | activity change, negative = inhibition, % at 76.9 µM | actives 0.13% (n = 420,000) | AID 1346378; in the data active means activity change below about -50%; inconclusive means mostly about -30% to -49%;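 further: -100% = wells without enzyme as full effect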
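In this quantitative HTS, ADP production by PI4K2A was quantified luminescently after 1 h at ambient temperature; 100 microM adenosine served as plate-quality control.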
PI5P4K alpha inh: inhibitors of human PI5P4K alpha; P48426; PI5P4Kalpha enzyme, ADP-Glo luminescence, 60 min; stronger effect = lower value; max response, %; actives 1.2% (n = 330,000); active means max response of -50% or lower; inconclusive means between -30% and -50%; inactive means -30% or higher; further: value at the top dose of about 77 µM
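Single end-point luminescence (ADP-Glo) quantified ADP from PI5P4Kalpha turnover; ATP 5 microM final, 1 h at RT, 0.1% CHAPS and 0.28 mM EGTA in HEPES pH 7.4.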
Tb PFK inh: blocks T. brucei phosphofructokinase; Potency, µM (doses to about 57.5 µM), without a hit: at the top dose activity, negative = inhibition, most hits filed as inhibitors; actives 0.17% (n = 330,000); AID 485367; T. brucei PFK, ADP-Glo luminescence;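 further: potency means the concentration at half of the fitted maximal effect; 0% = uninhibited 1x PFK enzyme wells and -100% = no-enzyme wells; nearly all actives have a fitted effect of over 60% in size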
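PFK 1.25 nM, F6P 0.5 mM, ATP 0.1 mM, 0.1 M TEA pH 8.0, 5 mM MgCl2, 0.01% Tween20, 0.1% BSA; 45 min RT. ADP-Glo readout. qHTS titration up to 57 uM; curves fitted, compounds curve-classed.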
Pin1 inhibitor: human Pin1 inhibition. Q13526. Pin1 FP peptide displacement, HiFluor488, 10 min. Potency, µM (titrated, usually from 115 µM), for the others: at the top dose activity, negative = inhibition, actives largely listed as inhibitors. actives 0.009% (n = 390,000). AID 504891; active means well fitted inhibition curve with a large enough effect in the polarisation, with a control signal flat, not every such curve was filed as active; inconclusive means small, poorly fitted or top-dose-only effect, or effect the other way, or a change in a side signal; inactive means no such curve, though single readings can be large or run the other way; the % refers to the polarisation; further: potency means the concentration at half of the fitted maximal effect
Target sequence (Q13526 whole entry, looked up): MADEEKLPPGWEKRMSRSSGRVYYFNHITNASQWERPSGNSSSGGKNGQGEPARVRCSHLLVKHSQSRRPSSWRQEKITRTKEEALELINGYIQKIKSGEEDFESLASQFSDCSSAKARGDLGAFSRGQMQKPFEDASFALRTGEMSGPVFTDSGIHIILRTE
PGK inhibitor: inhibitors of T. brucei phosphoglycerate kinase. P07378. PGK/GAPDH coupled, Kinase-Glo luminescence, 60 min. Potency, µM (highest dose often 57.5 µM), inactives show top-dose activity change, negative = inhibition, hits mostly inhibitors. actives 0.043% (n = 380,000). AID 602233; further: potency means the concentration at half of the fitted maximal effect; nearly all actives have a fitted effect of over 60% in size
Target sequence (P07378 whole entry, looked up): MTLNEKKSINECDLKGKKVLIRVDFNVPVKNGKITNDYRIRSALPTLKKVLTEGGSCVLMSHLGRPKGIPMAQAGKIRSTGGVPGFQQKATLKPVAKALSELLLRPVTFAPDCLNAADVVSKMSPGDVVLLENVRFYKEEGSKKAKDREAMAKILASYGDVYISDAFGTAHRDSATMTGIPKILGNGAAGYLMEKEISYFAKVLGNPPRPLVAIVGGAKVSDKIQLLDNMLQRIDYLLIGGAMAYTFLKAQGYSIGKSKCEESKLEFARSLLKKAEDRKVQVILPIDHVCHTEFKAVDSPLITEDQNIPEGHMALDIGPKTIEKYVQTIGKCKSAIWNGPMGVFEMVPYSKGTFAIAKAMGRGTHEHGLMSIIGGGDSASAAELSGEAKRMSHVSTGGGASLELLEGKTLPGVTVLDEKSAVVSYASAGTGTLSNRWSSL
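Luminescent ATP detection (Kinase-Glo Plus) follows a 60-minute room-temperature incubation, with wells lacking PGK as controls. Buffer: 100 mM TEA (pH 7.6), 5 mM MgCl2, 0.01% Tween-20. Coupling enzyme GAPDH (100 nM final) supplies unstable 1,3-BPG in-well.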
ADP-Glo interf: interferes with ADP-Glo detection without enzyme present | shares compounds with PI5P4K alpha inh | ADP-Glo detection counter-screen, luciferase luminescence, no enzyme | Potency, µM (doses to about 76.9 µM), for inactives: at the highest dose activity change, negative = inhibition, actives largely listed as inhibitors | 1,100 tested, under 10 active
* = called active by the depositor; i = inactive; ? = inconclusive; · = no result shown. Unless noted, the call rests on the fitted dose curve; in most records, active means well fitted curve in the direction sought with a large enough effect; inconclusive means small, poorly fitted or top-dose-only effect, or another doubt; inactive means no such curve, though single readings can be large; an effect the other way counts as inactive or inconclusive. Unless noted, on the % scale 0 is the no-effect control and ±100 the full control effect.

SMILES | PI4K2A inh | PI5P4K alpha inh | Tb PFK inh | Pin1 inhibitor | PGK inhibitor | ADP-Glo interf
COc1ccc(Br)cc1-c1nc2c(c(=O)[nH]c(=O)n2Cc2ccccc2)n1C | 3 | -1 | 0% | -3% | -4% | ·
O=c1cc(O)c2sc(Nc3cccc(C(F)(F)F)c3)nc2[nH]1 | -5 | -84* | 9% | 6% | -7% | -8%
COc1ccc(-c2csc(NC(=O)c3ccccc3F)c2C(=O)O)cc1 | 4 | -51* | 0% | 1% | 5% | 0%
CCCCCCNC(=O)c1cc(-c2ccco2)nc2ccccc12 | 16 | -86* | -24% | -30% | ? | -9%
COc1cc(C=C2NC(=O)NC2=O)ccc1O | -11 | ? | · | · | -1% | ·
Cn1c(=O)c2[nH]c(-c3ccc(S(=O)(=O)O)cc3)nc2n(C)c1=O | -8 | -54* | · | 2% | -2% | -4%
Cc1noc(C)c1CCC(=O)N1CCCC(CCC(=O)NCc2ccc(F)c(F)c2)C1 (stereo unspecified) | -16 | -61* | -4% | · | -27% | 1%
O=C(Cn1cc([N+](=O)[O-])ccc1=O)N1CCCc2ccccc21 | 7 | -11 | 6% | 0% | 2% | ·
O=C(Nc1cccc(Cl)c1)Nc1nnc(-c2ccncc2)s1 | -5 | -60* | -4% | ? | -11% | -5%
O=C(Nc1ccc(N2CCOCC2)c(S(=O)(=O)Nc2ccc(Cl)cc2)c1)c1ccc(=O)[nH]n1 | -10 | -62* | -3% | ? | -18% | -6%
Cc1cc2nc(NC(=O)C3(C)CCN3C(=O)C(C)C)[nH]c2cc1C (stereo unspecified) | 1 | ? | · | · | · | -13%
CN1C2CCC1/C(=C\c1ccc(F)cc1)C(=O)/C2=C/c1ccc(F)cc1 | -2 | -3 | -8% | 0% | 4% | ·
O=C(NCc1ccccc1)C(c1ccccc1)n1c(=O)c(-c2ccco2)nc2ccccc21 (stereo unspecified) | -22 | -64* | · | · | · | -4%
CC(=O)c1sc2nc(CSc3nncn3C)[nH]c(=O)c2c1C | 2 | -23 | 0% | 76% | -1% | ·
Nc1ccc(O)c(-c2nc3ccccc3s2)c1 | -1 | ? | 3% | 1% | 0% | ·
O=C(NC1CCCCC1)C(c1ccnc2ccccc12)n1c(=O)c(-c2ccco2)nc2ccccc21 (stereo unspecified) | -6 | -78* | · | · | · | -5%
CCOc1ccc2[nH]c(=O)c(C(c3nnnn3Cc3ccco3)N3CCCC(C)C3)cc2c1 (stereo unspecified) | 1 | -54* | -5% | 13% | 4% | 4%
COc1ccccc1Cc1c(-c2ccco2)nc2cc(C)c(Br)c(C)n12 | -26 | -64* | · | · | · | -1%
CCCCn1c(=O)[nH]c(=O)c2c1nc(-c1ccc(-c3ccccc3Br)o1)n2CC | 2 | -53* | -21% | 20% | 0% | -1%
CCN(CC(=O)N1CCC(C(N)=O)CC1)S(=O)(=O)c1cc(Cl)ccc1Cl | -2 | -52* | · | ? | 0% | 4%
Cc1c(C(=O)O)cccc1-c1ccc(/C=C2\SC(=O)NC2=O)o1 | -6 | -57* | 4% | -20% | -2% | -4%
O=C(O)c1ccccc1NS(=O)(=O)c1ccc(NN=Cc2ccccc2F)c([N+](=O)[O-])c1 | -3 | ? | -2% | · | ? | ·
Cc1c(OCC(F)(F)F)ccnc1CS(=O)c1nc2ccccc2[nH]1 (stereo unspecified) | -5 | -67* | -10% | 0% | -8% | -4%
NC(=O)OCC(COC(N)=O)c1ccccc1 | -5 | 7 | -1% | -3% | 2% | ·
CSCCOC(=O)c1[nH]c2c(c1C)C(=O)CC(c1ccco1)C2 (stereo unspecified) | -20 | -66* | ? | ? | -27% | 5%
SMILES | PI4K2A inh | PI5P4K alpha inh | Tb PFK inh | Pin1 inhibitor | PGK inhibitor | ADP-Glo interf
Cc1cccc(NC(=O)c2onc3c2CCCC3)n1 | ? | -28 | -25% | 7% | ? | ·
CC(C)(C)NC(=O)Nc1ccc(Cn2cc(C(F)(F)F)ccc2=O)cc1 | 3 | -55* | 0% | -2% | 7% | -1%
CC(C)(C(=O)N1CCC1(C)C(=O)NS(=O)(=O)c1ccc(C#N)cc1)c1ccccc1 (stereo unspecified) | -6 | -25 | · | · | · | -4%
O=C1CSC(=S)N1/N=C/c1cccnc1 | -3 | ? | -2% | -3% | 12% | ·
C=CCc1cccc2cc(C(=O)O)c(=O)oc12 | -1 | 4 | 3% | -7% | -9% | ·
N#CC1=C2SCN(c3ccccc3)CN2C(=O)CC1c1ccccc1Cl (stereo unspecified) | -3 | -82* | -3% | -6% | 2% | -9%
C/C(=N\OCc1nc2ccccc2c(=O)n1/N=C/c1cc(C)cc([N+](=O)[O-])c1O)c1ccccc1 | -1 | 0 | -6% | 0% | 4% | ·
O=C(NC(c1ccc(Cl)cc1)c1cc(Cl)c2cccnc2c1O)c1cccnc1 (stereo unspecified) | 2 | -63* | -3% | 25% | -8% | -9%
CCN1CCN(C(=O)Cn2nc(-c3ccc(Cl)cc3)ccc2=O)CC1 | -5 | ? | 7% | -2% | -8% | -8%
Cc1sc2ncn(CC(=O)NCC(=O)N(C)C3CCCCC3)c(=O)c2c1C | 13 | · | 3% | -1% | 11% | ·
COc1cccc(C(=O)NC(=S)Nc2ccc([N+](=O)[O-])cc2C)c1 | 0 | 0 | 0% | -4% | -3% | ·
CC(=O)/C(C#N)=C1\NC(=O)C(Cc2ccccc2Cl)S1 (stereo unspecified) | 1 | ? | 1% | -7% | -12% | ·
CS(=O)(=O)c1ccc(C(=O)OCC(=O)NCc2cccs2)cc1[N+](=O)[O-] | -7 | 6 | 0% | 6% | 5% | ·
COc1ccc(NC(=O)CN(C)C(=O)c2cc(-c3ccco3)nc3ccccc23)cc1 | -28 | -74* | ? | · | ? | -5%
c1ccc2c(CCNc3ncnc4nc[nH]c34)c[nH]c2c1 | -10 | · | -6% | 11% | i | -2%
COc1cc2cc(CCCOC(=O)c3cccc(Br)c3)oc(=O)c2cc1OC | 0 | 8 | 2% | -1% | 3% | ·
COC(C[C@@H]1O[C@@H]1[C@@H](O)[C@@H](C)OCc1ccccc1)OC | 1 | -6 | 3% | -1% | -2% | ·
O=c1c2ccccc2cnn1-c1nc2ccccc2[nH]1 | -73* | -50* | ? | -2% | 10µM* | 25µM*
Cc1ccn2c(Nc3ccc(F)cc3)c(-c3ccccn3)nc2c1 | -2 | · | · | -7% | -4% | ·
